Compound activity deposited in PubChem BioAssay by National Center for Advancing Translational Sciences (NCATS).
Lassa entry inh = Lassa virus entry inhibition | Potency, µM (titrated, usually from 37.9 µM), for the others: top-dose activity change, negative = inhibition, hits mostly inhibitors | Lassa virus pseudotype entry inhibition, cell reporter | 1.2% of 300,000 active | AID 540256; calls by dose curve; tested in HEK293 cells; also: potency is read from the fitted curve at half-maximal effect; % is scaled to controls: 0 for no effect and ±100 for the full control effect; nearly all actives have a fitted effect of over 50% in size
HCV inhibitor = inhibitors of hepatitis C virus infection. Huh7.5.1 HCVcc-Cre infection, luciferase reporter, 44 h. 3.4% of 340,000 active. Potency, µM (series often up to 41.8 µM), for inactives: at the highest dose activity change, negative = inhibition, usual class: inhibitors; active = well fitted inhibition curve with a large enough effect; inconclusive = small, poorly fitted or top-dose-only effect, or another doubt; inactive = no such curve, though single readings can be large or run the other way; also: potency is read from the fitted curve at half-maximal effect; % is scaled to controls: 0 for no effect and ±100 for the full control effect
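Cells seeded at 1,000/well and cultured 4 h, then compounds added followed by HCVcc-Cre virus (~0.5 moi). After 44 h further culture, luciferase substrate was added, plates held 15 min at room temperature, and luminescence read for 15 sec.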
FMDV inh = blocks foot and mouth disease virus | FMDV antiviral cell-based qHTS | Potency, µM (titrated, usually from 57.9 µM), without a hit: top-dose activity change, negative = inhibition, actives largely listed as inhibitors | 1.2% of 410,000 active; calls by dose curve; tested in HEK293T cells; also: read-out not given here; potency is read from the fitted curve at half-maximal effect; % is scaled to controls: 0 for no effect and ±100 for the full control effect; nearly all actives have a fitted effect of over 45% in size
CHX counter = affects cycloheximide protein synthesis inhibition readout, counter-screen; cell reporter, cycloheximide protein synthesis inhibition counterscreen; max response, %; 12% of 300,000 active; in the data active = max response mostly above about 13%, no sharp cut-off; inactive = mostly below about 14%; also: read at 38.3 µM for the half of the compounds with a filed dose; 0% is about no effect
MARV entry inh = blocks Marburg virus binding to or entry into cells; Marburg virus pseudotyped entry inhibition, cell reporter; Potency, µM (top dose mostly 37.8 µM), without a hit: at the top dose activity change, negative = inhibition, actives largely listed as inhibitors; 1.8% of 300,000 active; calls by dose curve; tested in HEK293 cells; also: potency is read from the fitted curve at half-maximal effect; % is scaled to controls: 0 for no effect and ±100 for the full control effect
Shiga inhibitor = blocks Shiga toxin action in Vero cells | inhibition, % at 38.7 µM | AID 2315 | 9.2% of 290,000 active | Vero cells, Shiga toxin protein synthesis inhibition reporter; in the data active = inhibition mostly above about 28%, no sharp cut-off; inactive = mostly below about 43%; also: 0% is about no effect
The depositor's hits bear a star; [ ] = dose if it differs, or a comment. In the library only some 13% were active in any assay of this set; here they are far more common.

What do the screens show for `O=c1[nH]c2ccccc2c2cn(-c3ccccc3)nc12`?
Lassa entry inh: inconclusive; HCV inhibitor: 7.2%; FMDV inh: 22.2%; CHX counter: 17.6*; MARV entry inh: inconclusive; Shiga inhibitor: 60.5*

What do the screens show for `C=CC(C)(C)c1c2occc2c(O)c2ccc(=O)oc12`?
HCV inhibitor: -9.1%; FMDV inh: inconclusive

How did CN(CC1CCCO1)S(=O)(=O)c1ccc(C(=O)Nc2nc3cc4c(cc3s2)OCO4)cc1 (stereo not given) do in these assays?
HCV inhibitor: inconclusive; FMDV inh: 0.0%; CHX counter: 11.7; Shiga inhibitor: 10.9

How did COC(=O)c1ccccc1NC(=O)CSc1nnc(-c2cccnc2)o1 do in these assays?
HCV inhibitor: 8.3%; FMDV inh: 58.1%; CHX counter: 21.2*; MARV entry inh: inconclusive; Shiga inhibitor: 64.8

How did COc1ccccc1-n1c(SCC(=O)NCc2ccc3c(c2)OCO3)nc2cc([N+](=O)[O-])ccc21 do in these assays?
Lassa entry inh: inconclusive; HCV inhibitor: 25.1µM*; FMDV inh: 1.5%; CHX counter: -1.8; MARV entry inh: 24.3%; Shiga inhibitor: 5.7

What do the screens show for `O=C(O)CCCCCN1C(=O)/C(=C/c2ccncc2)SC1=S`?
Lassa entry inh: 0.0%; HCV inhibitor: 4.8%; FMDV inh: -24.5%; CHX counter: -4.2; MARV entry inh: inconclusive; Shiga inhibitor: -7.2

How did CC1CCCN(CCC(=O)c2ccccc2)C1 (stereo not given) do in these assays?
Lassa entry inh: 16.0%[46.1 µM]; HCV inhibitor: 10.9%; FMDV inh: -17.1%; MARV entry inh: 21.2%[46.1 µM]

How did O=S(=O)(Cc1ccccc1)NCC1CCCN(Cc2cccc3nonc23)C1 (stereo not given) do in these assays?
Lassa entry inh: 19.0%; HCV inhibitor: 9.7%; FMDV inh: -2.0%; CHX counter: -1.9; MARV entry inh: -7.7%[46.1 µM]; Shiga inhibitor: 1.4

How did CC1=C(C(=O)OCC2CCCCC2)C(c2cccc(O)c2)NC(=O)N1 (stereo not given) do in these assays?
CHX counter: -0.6; MARV entry inh: -2.9%; Shiga inhibitor: -8.0

How did COc1ccc(S(=O)(=O)N(CC(=O)NCc2ccc(C)cc2)c2ccc(Cl)cc2)cc1 do in these assays?
Lassa entry inh: 1.7%[46.1 µM]; FMDV inh: 0.0%; MARV entry inh: 1.4%[46.1 µM]

How did CCCOc1cccc(OCCSc2nc(C)cc(=O)[nH]2)c1 do in these assays?
Lassa entry inh: inconclusive; HCV inhibitor: -3.4%; FMDV inh: 23.6%; CHX counter: 46.0*; MARV entry inh: -20.0%; Shiga inhibitor: 31.2

How did CC1(C)C(c2ccccc2)=NC(c2ccc(Br)cc2)N1O (stereo not given) do in these assays?
Lassa entry inh: 12.0%; HCV inhibitor: 13.9%; FMDV inh: 3.98µM*; CHX counter: 1.0; MARV entry inh: inconclusive; Shiga inhibitor: 15.1

What do the screens show for `CC1(C)OC(=O)N(CCc2ccccc2)C1(C)O` (stereo not given)?
Lassa entry inh: -6.1%; HCV inhibitor: -2.4%; FMDV inh: -15.2%; CHX counter: -0.6; MARV entry inh: -14.0%; Shiga inhibitor: -9.4

What do the screens show for `COc1ccc(C2CC(c3ccc(Br)cc3)=NN2C(=S)Nc2ccccc2)cc1` (stereo not given)?
Lassa entry inh: inconclusive; HCV inhibitor: -7.4%; FMDV inh: 49.5%; CHX counter: 21.4*; MARV entry inh: -3.9%; Shiga inhibitor: 43.3*

How did CC(=O)c1ccc(NC(=S)NCCc2ccc(S(N)(=O)=O)cc2)cc1 do in these assays?
Lassa entry inh: inconclusive; HCV inhibitor: 12.1%; FMDV inh: 0.0%; CHX counter: 32.0*; MARV entry inh: -1.1%[46.1 µM]; Shiga inhibitor: 98.6*

What do the screens show for `O=C(NNS(=O)(=O)c1ccc([N+](=O)[O-])cc1)c1ccc2ccccc2c1O`?
Lassa entry inh: 13.7%[46.1 µM]; HCV inhibitor: 4.2%; FMDV inh: 27.0%; CHX counter: 2.2; MARV entry inh: 12.4%[46.1 µM]; Shiga inhibitor: -0.8

What do the screens show for `O=C(N/N=C\C=C\c1ccc2c(c1)OCO2)c1cccnc1`?
Lassa entry inh: 4.1%; HCV inhibitor: -3.3%; FMDV inh: 35.8%; CHX counter: 17.6*; MARV entry inh: 9.6%; Shiga inhibitor: 78.0*

What do the screens show for `COc1ccccc1C(=O)Nc1ccccn1`?
Lassa entry inh: inconclusive; HCV inhibitor: 8.7%; FMDV inh: 42.4%; CHX counter: 36.3*; MARV entry inh: 13.8%; Shiga inhibitor: 60.1*

Results for CCOC(=O)c1c(C)[nH]c(C(=O)OCCOc2ccccc2C)c1C ?
HCV inhibitor: inconclusive; FMDV inh: 21.5%; CHX counter: 45.2*; Shiga inhibitor: 60.8*

How did Cc1c(C(=O)N2CCC(c3nc4ccccc4s3)CC2)oc2cc(Br)ccc12 do in these assays?
Lassa entry inh: 9.3%[46.1 µM]; FMDV inh: -20.0%; MARV entry inh: 9.8%[46.1 µM]

Results for Cc1cc([N+](=O)[O-])ccc1NC(=O)/C=C/c1cccs1 ?
Lassa entry inh: 23.0%; HCV inhibitor: inconclusive; FMDV inh: 15.4%; CHX counter: 42.4*; MARV entry inh: 17.8%; Shiga inhibitor: 59.3*

How did O=C(Nc1ccc(Cl)cc1)Nc1nc(-c2sccc2Br)cs1 do in these assays?
Lassa entry inh: inconclusive; HCV inhibitor: 18.4%; FMDV inh: 1.0%; CHX counter: -3.6; MARV entry inh: inconclusive; Shiga inhibitor: 12.3

How did Cc1c(Cl)cccc1NC(=O)c1ccc2snnc2c1 do in these assays?
Lassa entry inh: 4.6%[46.1 µM]; FMDV inh: 6.5%; MARV entry inh: inconclusive

How did Cc1noc(C)c1C(=O)Nc1sccc1C(N)=O do in these assays?
HCV inhibitor: 0.5%; FMDV inh: inconclusive

Results for CN1CCc2nc(NC(=O)COc3ccc(C#N)cc3)sc2C1 ?
Lassa entry inh: inconclusive; HCV inhibitor: -20.8%; FMDV inh: 5.5%; CHX counter: 5.9; MARV entry inh: -21.1%[46.1 µM]; Shiga inhibitor: 33.6

Results for O=C1C=C(c2cc(F)ccc2F)C[C@@H](c2ccc(Cl)cc2)C1 ?
HCV inhibitor: inconclusive; FMDV inh: -20.6%

Results for COc1cc(/C=C2\C(=N)N3N=C(S(C)(=O)=O)SC3=NC2=O)ccc1OS(=O)(=O)c1ccc(C)cc1 ?
HCV inhibitor: 12.9%; FMDV inh: -7.1%; CHX counter: 23.8*; Shiga inhibitor: 20.0
